This is an account of results in PubChem BioAssay AID1508600 (Functional Genomics Laboratory (NCATS/FGL), 2020).

About 3,700 (7%) of roughly 53,000 sequences were called active.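 The calls were made as follows: active = gene knockdowns whose robust z-score for IL-1 alpha signal is at least 2 or at most -2, so actives lie on both sides; inactive = the rest.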 Many of the other results were omitted from the sample, so actives are more common in it than they were.

The nature of this experiment: Components of the Cytosolic LPS Sensing Pathway: Gene Identification via Genome-wide siRNA Screen.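 Also: robust z of the log signal after scaling to non-targeting control siRNA wells of the plate.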 The note with it: RAW264.7 macrophages, IL-1a HTRF, actives lie on both sides, screened at 100 nM (by protocol), cells primed 5 h with Pam3CSK4 first. An outline of the steps: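 Read-out: IL-1a HTRF on supernatant, divided by plate negative-control median ×100, log-transformed and converted to robust z-score. Cells were RAW264.7 given 100 nM siRNA, Pam3CSK4-primed 5 hours, then LipidA-transfected 24 hour.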
In general terms: Time-resolved FRET reads energy transfer from a long-lived donor to a nearby acceptor.
For the sequence GGAAAAAUCAAAAGUGUUGTT against Tamm41, the z-score was -1.55 (inactive).
GGAUGUCUCCAUGAAGGAATT against Ccnb2: the z-score was -1.12 (inactive).
As for GCCAUCUCUAUGUUGUUGATT against Smtnl2, the z-score is -0.108 (inactive).
For the sequence GGCUAAGAAACUGAAGAGATT against Ccm2l, the z-score was -1.59 (inactive).
Consider GGGAAGUCCAAAUAACGGATT against Zfp184, for which the z-score was 0.136 (inactive).
The figure for GGGUUUCCAAGAAGGAAGCTT against Utp25 is 0.852 (inactive); for GGACCGCCUUCAACAACAATT against Tpgs1 it is 2.68 (active).
For GGUUCACUCUGAAGACACCTT against Pkig, the z-score is 0.0516 (inactive).
Take CCCACAGUACAUUCUAAAATT against Arsb: the z-score was 0.776 (inactive).
For the sequence GGAACAACUUGAUACCUCUTT against Trim44, the z-score was -0.89 (inactive).
For GGCCUGUUUUGUACUUUUATT against Polr3gl, the z-score is 0.149 (inactive).
Regarding GAAGCCUAAUCCCUUAAUCTT against Oas1g, the z-score was 1.07 (inactive).
With GGAAAAUGGCAGAAAUGAATT against Vps26a, the z-score is -1.97 (inactive).
As for CGCAUCUGUUUCUUUUCCCTT against 1700029P11Rik, the z-score was -2.22 (active).
In the case of GGGAUCAGAAAAGUUAACATT against Acaca, the z-score was 0.785 (inactive).
Turning to GGUGCAAGUGCAGUUUCAATT against Fxyd6, the z-score was 2.38 (active).
As to GGUAAAAUCACGCAGUAAATT against Ppp1r3a, the z-score was -0.56 (inactive).
As to GCAUAGGGUCAUUUCAAGCTT against Kif23, the z-score was 0.0957 (inactive).
As for GGCAUAUGCCAGUAUCGGUTT against Defb8, the figure is -0.595 (inactive); as for CCAAGUACCCUGAGAGUUUTT against Pnpla6, 1.46 (inactive); as for GCGUGGUUUCUGAAUACAUTT against Nt5e, 6.67 (active).
The figure for GCCUCGUGAAUAAUUGAAATT against Ddt is 0.967 (inactive); for GGCAUUCUGAAAAAAUAGCTT against Rb1cc1 it is -1.55 (inactive).
Take GCUGAUUGAACUGAAUGGATT against Slc22a21: the z-score is -1.27 (inactive).
Turning to GCAACUGAGAGAUGUCAUCTT against Gbp6, the z-score was -0.806 (inactive).
With GGAAAAGAAGACAUUUCUCTT against Osbpl8, the z-score was -0.565 (inactive).
Regarding GCCUCCUACUGGUUCCAAATT against Commd7, the z-score was 2.05 (active).
As for GGUAUCACUACUUUUUAGUTT against Eri3, the figure is -0.742 (inactive); as for GGCCCAUCCUGAAACCAAATT against Wfdc15b, -2.04 (active).
For GGUAAUGUACCUAAUAUUGTT against Cnn1, the z-score was 0.307 (inactive).
GGAGAAACUUCUUUAAAGCTT against 5830427D03Rik: the z-score is 0.573 (inactive).
For GGAGAACUCCAGGUUGGCATT against Eaf1, the z-score was -2.03 (active).
As for GGAUCGCUUAGUCUCAUGATT against Inip, the z-score is -0.493 (inactive).
Turning to GGUAAUACAACUGAGAACUTT against Zfp2, the z-score is 0.39 (inactive).
Turning to GCCUUAGGCCUUUGUUUCCTT against Tpgs2, the z-score is 0.124 (inactive).
As for GGAAAAAGAUGCGACAAUGTT against A930012O16Rik, the z-score was -1.01 (inactive).
For GGAAUGAGCUGAAUGCAAATT against Psmc5, the z-score is -2.08 (active).
GGAAAGACACAGAUAAUAATT against Arvcf: the z-score was -1.28 (inactive).
For the sequence GGAUCACAUCGAGAAAACCTT against Utrn, the z-score is -1.57 (inactive).
Regarding GGAAGAAGAGGAGGAGAUGTT against Zbtb7b, the z-score was 3.17 (active).
Regarding GCUUUACUAUGUGAGAAAUTT against Ryk, the z-score was -1.89 (inactive).
As for GGAUUUUCAAUUCAUACCCTT against Psmb1, the figure is -0.189 (inactive); as for GCUCACUGCUACAAAUACCTT against Prss2, -1.82 (inactive); as for GACUUCGGACAAAUGGUGCTT against Lce1f, 2.27 (active).
As for GGAGAUCCGGAAUUUUUAATT against Per2, the z-score was -0.0639 (inactive).
Consider CCGAAGGACAGUGUUUAUUTT against Mfsd11, for which the z-score was 0.212 (inactive).
As for GGAUAACAGAUGGUUAAUATT against Pramel48, the figure is 0.202 (inactive); as for CCGCUACCUUAAGCACCUATT against Terf2ip, 0.231 (inactive); as for GGCUGUUCGUGCAAGCCUATT against Bahcc1, 0.544 (inactive).
UGGAUACUCUAUCUCAAGCTT against Serpinb9g: the z-score is -0.479 (inactive).
On to GGUAGAAGAGUCUGAUCAUTT against Sfrp1, for which the z-score is -0.0589 (inactive).
On to CCAGUAUUUGAGAAUUCUGTT against Gm4788, for which the z-score is -0.763 (inactive).
As for CCUUACCCUGUUAUACAAGTT against Hirip3, the figure is 2.69 (active); as for “GGUUUCGUUGUUCUUGUUGTT against Ttc33”, 0.55 (inactive); as for GGAGAAAUCAAGCAAAGAUTT against Soat1, -0.0846 (inactive).
Regarding GGAGCAACUAAUGAAGAAATT against Dnajc22, the z-score is -0.064 (inactive).
For GGAACCUAUUGCUGUUUUATT against Map2k3, the z-score was -0.756 (inactive).
On to GGAUAACUCCUUAUUUAACTT against Teddm3, for which the z-score is 1.25 (inactive).
Consider “GGAGGGACAUGAUUUUGAATT against Pfkfb2”, for which the z-score is 2.22 (active).
Turning to GGACAAUAGGAGCCUUUAATT against Vmn1r211, the z-score is 0.125 (inactive).
For CCUCUUAAAACAAUACCAATT against Olr1, the z-score was 1.37 (inactive).
In the case of GCUUAUAAAGUAGUGGUUUTT against Wnt2b, the z-score is -0.384 (inactive).
As for GGCCUAAUUUCCUCUAAUATT against Padi1, the z-score is 0.452 (inactive).
As for GGUUGUAGGAGAGGAAGCCTT against Apobr, the figure is -0.572 (inactive); as for “GGACAACUCAAUUCUAAAATT against 4921522P10Rik”, -1.22 (inactive).
For GGUUAACAUUUUCAGUCAUTT against Itga2, the z-score was -0.986 (inactive).
As for GGAUUAAUGUUUCCUGACUTT against Mturn, the z-score is 0.704 (inactive).
Consider GGUGCCAAUCCUUUGGACATT against 4930590J08Rik, for which the z-score was 3 (active).
Take GGAGAACAGACACAGGGUGTT against Dlgap5: the z-score is -0.284 (inactive).
Consider CCAUGGCUUACGAGAGACATT against Mavs, for which the z-score was -0.884 (inactive).
In the case of GGAGCUGACAGAGAGAUUCTT against Ankrd40, the z-score was -2.77 (active).
The figure for GGCUCACGAGGAACUAAAUTT against Ift52 is 0.115 (inactive).
On to GGUAAAAUGAUCCUUAGAATT against Pcdh15, for which the z-score is 0.145 (inactive).
For the sequence GGAGGACGUAUCAUUACAUTT against Twf1, the z-score is 1.95 (inactive).
In the case of GGAGACAGAAUCAUAGUUATT against Sh3yl1, the z-score is 0.0505 (inactive).
The figure for GGAAAUGACGACUACCAAGTT against Tspyl4 is 2.74 (active); for CCUCAUGCUAGCCUCAUGATT against Actg1 it is -0.214 (inactive).
On to GGUCACCACUCCAUAUUCUTT against Vsir, for which the z-score was -0.561 (inactive).
For GGCAAUGGCUUGGUCUUUUTT against Mapk6, the z-score is 0.0141 (inactive).
As for GCUGCACAUUGUCCAUUAUTT against Car12, the figure is 2.3 (active); as for GGUUUAACUGUAGCAUAAGTT against Pde12, -0.0106 (inactive); as for GGCACAGAAAAUCUUCAAATT against Ap2a1, 0.97 (inactive).
For the sequence GCUGAACAUUAGCUUCAAUTT against Lrrc9, the z-score is -1.42 (inactive).
Regarding GGCAUCACACAGGAGAAAATT against Ppp1r16b, the z-score was -0.391 (inactive).
The figure for CGUGGAAUGAAGAUUGUCCTT against Hsd17b12 is 0.284 (inactive).
Consider GGUGAUGCCACUAGUGAAGTT against Scx, for which the z-score was -0.123 (inactive).
GGACUUGGGUUUCAAUUCCTT against Ddx27: the z-score was -0.876 (inactive).
Regarding GCUACUGCCGGAAUUUGGUTT against Tiam1, the z-score is 0.497 (inactive).
As to GCAGUGUCUAGGACAGUCATT against Pdcd5, the z-score was 0.0243 (inactive).
As to GGUCUUUAGCAAAUUGUUCTT against Lrrc6, the z-score was 2.02 (active).
For the sequence GGGACACAGCUAAAAGCUUTT against Fam20b, the z-score was 0.146 (inactive).
In the case of GGAGGAAAGUUGUAUUUGATT against Nudt7, the z-score is 0.148 (inactive).
In the case of GGCCAAAGCCAGAAUCUCATT against Zfp281, the z-score is 3.07 (active).
Consider GGCUACAUGAGAAGCACAGTT against Disc1, for which the z-score is 1.64 (inactive).
As for GGAAGAGAAGUUGUCCAAATT against Creld1, the figure is 0.477 (inactive); as for GGAAUCUACCACUUGGUUCTT against Chrdl2, -0.936 (inactive); as for GGCCUGGAUGGAAAUUUGCTT against Fabp4, -0.851 (inactive).
As for GCCUCCUGAAUGACCACAUTT against Klk1b27, the figure is 2.29 (active); as for CCCACGGAGGCAAUAAAUATT against Crygn, -0.155 (inactive).
Take GCCAAUAAGAACAACGAUGTT against Des: the z-score was 0.732 (inactive).
With CCUGGUACAAGGAACCAGUTT against Zim1, the z-score was 0.285 (inactive).
Take GGCUCUUGGAUAUUUCCGATT against Nop9: the z-score is 0.342 (inactive).
Turning to GGACUUAUGGCAUUAGAAUTT against Nup88, the z-score is -1.17 (inactive).
Regarding GGCUCUAGAAGCGAGAAUCTT against Six6, the z-score is -0.234 (inactive).
As to GCAGUGUAUAGGUGUACAATT against Krt2, the z-score is 3 (active).
With GAUUGUCACCACCUUAAGATT against Chchd5, the z-score is -0.964 (inactive).
For the sequence GCCUUGUUUAUAUGCCCAATT against Olfr592, the z-score is 0.0232 (inactive).
As for GGACCAACGUGCAGAAAUGTT against Metrn, the figure is -0.702 (inactive).
